We go through seven compounds from PubChem BioAssay (NCI).

The panel holds about 83,000 compounds, 20% with a hit somewhere; the sample as a whole holds those more often.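 The endpoint reported here, percent growth, reads 100 for growth as untreated, 0 for no net growth and -100 for all cells dead.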 Unmarked numbers belong to inactive results. Calls of active or inactive are those of the source. The calls were made as follows: active = growth percent below 10; inactive = the rest.

Some test systems named below: NCI-H23 lung; NCI-H226 lung; NCI-H322M lung; HOP-62 NSCLC; NCI-H460 lung; HOP-92 NSCLC; NCI-H522 lung; A549/ATCC NSCLC; 786-0 renal; COLO 205 colon; DU-145 prostate; K-562 leukemia; MALME-3M melanoma; MDA-MB-231 breast; RXF 393 renal; SF-268 CNS; SF-295 CNS; SF-539 CNS; UACC-257 melanoma; M14 melanoma.
What all share (assay): NCI-60 one-dose screen, 48 h (100 = growth as untreated, 0 = no growth, -100 = all killed)
Holding throughout (details): 10 µM unless noted

As to `N#Cc1c(-c2cccs2)c(C#N)c(=O)n(Cc2nc3ccccc3[nH]2)c1N`, the growth is 90.7% with NCI-H23 lung; 87% with NCI-H226 lung; 98.5% in the test with NCI-H322M lung; 93.3% in the test on HOP-62 NSCLC; 101% in the test on NCI-H460 lung; 95.2% with HOP-92 NSCLC. Besides, the growth is 95.1% in the test with NCI-H522 lung; 103% in the test on A549/ATCC NSCLC; 103% in the test with 786-0 renal; 111% with COLO 205 colon; 111% in the test with DU-145 prostate; 101% in the test on K-562 leukemia. Also, the growth is 107% in the test on MALME-3M melanoma; 82.4% in the test on MDA-MB-231 breast; 94.4% in the test on RXF 393 renal; 104% with SF-268 CNS; 107% in the test with SF-295 CNS; 97.7% with SF-539 CNS. Moreover, the growth is 110% in the test with UACC-257 melanoma and 98.4% with M14 melanoma.
For the compound `O=C(/C=C/c1cccc(F)c1)c1cccc(OCCCCOc2cccc(C(=O)/C=C/c3cccc(F)c3)c2)c1`, the growth in the test with NCI-H23 lung was 102%; with NCI-H226 lung, 103%; in the test on NCI-H322M lung, 102%; with HOP-62 NSCLC, 114%; in the test on NCI-H460 lung, 100%; in the test with HOP-92 NSCLC, 139%. Moreover, the growth in the test on NCI-H522 lung was 93.4%; in the test on A549/ATCC NSCLC, 104%; in the test on 786-0 renal, 106%; in the test on COLO 205 colon it was 117%; with DU-145 prostate it was 107%; in the test with K-562 leukemia, 100%. The growth in the test with MALME-3M melanoma is 101%; in the test with MDA-MB-231 breast, 95.9%; with RXF 393 renal it was 107%; in the test on SF-268 CNS, 99.7%; in the test with SF-295 CNS, 105%; in the test on SF-539 CNS, 110%. The results for the growth in the test on UACC-257 melanoma and with M14 melanoma were 105% and 103%, respectively.
Take `CC1=C(C)C(=O)C(Nc2ccc3c(c2)OCCO3)=C(Br)C1=O`: the growth is 85.2% with NCI-H23 lung; 85.6% in the test with NCI-H226 lung; 102% with NCI-H322M lung; 97.6% with HOP-62 NSCLC; 102% with NCI-H460 lung; 68.2% with HOP-92 NSCLC. Also, the growth in the test on NCI-H522 lung is 96.9%; in the test on A549/ATCC NSCLC, 107%; in the test with 786-0 renal it was 105%; in the test with COLO 205 colon it was 126%; in the test with DU-145 prostate it was 107%; in the test with K-562 leukemia it was 4.46% (active). Also, the growth in the test on MALME-3M melanoma is 122%; with MDA-MB-231 breast, 88.3%; in the test with RXF 393 renal it was 100%; with SF-268 CNS, 97.8%; in the test on SF-295 CNS, 94.7%; in the test with SF-539 CNS, 105%. Besides, the figures for the growth in the test with UACC-257 melanoma and in the test with M14 melanoma were 102% and 106%, respectively.
Regarding `COc1ccc(/C(=N\NC(N)=S)c2ccc(Cl)cc2)cc1OC`, the growth in the test on NCI-H23 lung was 27.4%; with NCI-H226 lung, 51.6%; with NCI-H322M lung, 53.6%; in the test on HOP-62 NSCLC, 27.5%; in the test on NCI-H460 lung, 12%; in the test with HOP-92 NSCLC, 48.6%. The growth was -10% (active) with NCI-H522 lung; 42.4% in the test on A549/ATCC NSCLC; 42.1% with 786-0 renal; 0.963% (active) in the test with COLO 205 colon; 37.5% in the test on DU-145 prostate; 19% in the test on K-562 leukemia. The growth in the test with MALME-3M melanoma is 30.8%; in the test on MDA-MB-231 breast it was 16.8%; with RXF 393 renal, 25.1%; with SF-268 CNS it was 45%; in the test on SF-295 CNS it was 13.4%; in the test on SF-539 CNS it was 14.2%. In addition, the growth with UACC-257 melanoma is 42.9%; in the test on M14 melanoma, -4.37% (active).
Take `C#C[C@]1(O)CC[C@H]2[C@@H]3CC=C4c5sc(NCc6ccccc6)nc5CC[C@]4(C)[C@H]3CC[C@@]21C`: the growth is 54.2% in the test with NCI-H23 lung; 75.6% in the test with NCI-H226 lung; 59.9% in the test on NCI-H322M lung; 14.1% with HOP-62 NSCLC; 51.8% in the test on NCI-H460 lung; 23.1% with HOP-92 NSCLC. Besides, the growth in the test on NCI-H522 lung is 80%; in the test with A549/ATCC NSCLC, 52%; with 786-0 renal it was -72.3% (active); in the test with COLO 205 colon, 37%; in the test with DU-145 prostate it was 71%; with K-562 leukemia, 1.46% (active). For the same compound, the growth in the test with MALME-3M melanoma is 43.6%; in the test with MDA-MB-231 breast, 48.4%; in the test with RXF 393 renal, -36% (active); in the test with SF-268 CNS, 47.5%; in the test on SF-295 CNS it was -57.6% (active); in the test with SF-539 CNS, -39.9% (active). In addition, the growth in the test on UACC-257 melanoma is -10% (active); with M14 melanoma, 21.4%.
Consider `O=C(CSc1nc2ccccc2c(=O)n1CCc1ccccc1)Nc1ccc(S(=O)(=O)Nc2ccc(Cl)nn2)cc1`, for which the growth with NCI-H23 lung is 89.9%; in the test on NCI-H226 lung it was 88.1%; in the test with NCI-H322M lung it was 92.8%; in the test on HOP-62 NSCLC, 95.8%; in the test with NCI-H460 lung, 101%; with HOP-92 NSCLC, 79.7%. Also, the growth in the test with NCI-H522 lung was 87.1%; in the test on A549/ATCC NSCLC, 91.9%; in the test with 786-0 renal, 102%; with COLO 205 colon, 101%; in the test with DU-145 prostate, 105%; with K-562 leukemia it was 87.2%. Further, the growth in the test on MALME-3M melanoma was 96.5%; in the test with MDA-MB-231 breast, 94.7%; in the test on RXF 393 renal it was 86.5%; in the test on SF-268 CNS, 96.7%; in the test on SF-295 CNS it was 95.3%; in the test with SF-539 CNS it was 92.3%. Moreover, the growth is 99.3% in the test on UACC-257 melanoma and 96.2% with M14 melanoma.
For `O=C(Nc1ccc(N2CCOCC2)cc1)Nc1ccc2c(ccn2C(=O)c2cccc(F)c2)c1`, the growth was 66.7% in the test with NCI-H23 lung; 41.4% in the test with NCI-H226 lung; 92.5% in the test on NCI-H322M lung; 31.1% in the test on HOP-62 NSCLC; 38.8% with NCI-H460 lung; 31.4% in the test on HOP-92 NSCLC. Also, the growth is 73.7% in the test on NCI-H522 lung; 59.5% in the test on A549/ATCC NSCLC; 28.4% with 786-0 renal; 82.1% in the test on COLO 205 colon; 60.2% in the test with DU-145 prostate; 77.3% in the test on K-562 leukemia. In addition, the growth in the test with MALME-3M melanoma was 49.4%; with MDA-MB-231 breast it was 60.1%; in the test on RXF 393 renal, -0.178% (active); with SF-268 CNS it was 65.2%; in the test on SF-295 CNS it was 32.5%; with SF-539 CNS, 28.3%. The growth was 61.2% in the test with UACC-257 melanoma and 51.3% in the test on M14 melanoma.
